Assay results published in PubChem BioAssay AID687030 (Broad Institute, 2013).
Out of some 1,400 compounds screened, about 10 (0.7%) were called active. The rule behind the calls is not given here. A selection follows. Potency and affinity values are given separately.

assay: viability loss in BHK-21 cells – cell-based, plate reader, cherry-pick samples, cytotoxicity control, dose response (AID 687030); conditions: series mostly up to 19.5 µM; activity change, negative = toxicity: at the top concentration;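 note: cells were exposed to compound for three days before reading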

SMILES | activity change, negative = toxicity
C=CCC1NS(=O)(=O)OC(COC)C1C (configuration not stated) | 7.81% (inactive)
COCCCNc1oc(-c2ccccc2F)nc1C#N | -1.28% (inactive)
COc1ccc(-c2cc(NC=O)c3ncc(-c4cc(OC)c(OC)c(OC)c4)n3c2)c(OC)c1 | -22.7% (inactive)
COC(=O)C(Cc1csc2ccc(Cl)cc12)NC(=O)c1ccc(Cl)cc1 (configuration not stated) | 1.57% (inactive)
COc1ccc(NC(=O)N[C@H]2CC[C@@H](CCn3cc(C4(O)CCCC4)nn3)O[C@@H]2CO)cc1 | -4.13% (inactive)
COc1ccc(NC(=O)N[C@@H]2CC[C@@H](CCNS(=O)(=O)c3cccc(Cl)c3)O[C@@H]2CO)cc1 | 8.65% (inactive)
O=C(c1cccc(Cl)c1)N1CCC2(CC1)NCCc1[nH]cnc12 | -0.584% (inactive)
O=C(NCCN1CCOCC1)c1ccc2c(c1)N(Cc1ccc(F)cc1)C(=O)CS2 | -1.79% (inactive)
Cc1ccc(C(=O)NCC(=O)NCC(c2cccs2)N2CCOCC2)cc1C (configuration not stated) | -3.9% (inactive)
C[C@@H]1CN([C@H](C)CO)C(=O)c2cc(NC(=O)Nc3ccc(C(F)(F)F)cc3)ccc2O[C@H]1CN(C)C(=O)NC1CCCCC1 | -6.24% (inactive)
CCCN(C)C1CN(Cc2cn(Cc3ccc(C)cc3)nn2)S(=O)(=O)C1 (configuration not stated) | 1.6% (inactive)
COc1ccccc1N1CCN(Cc2cnc3ccc(Cl)cn23)CC1 | 5.21% (inactive)
C[C@H]1CN([C@@H](C)CO)C(=O)c2cccc(NC(=O)C3CCCCC3)c2O[C@@H]1CN(C)Cc1ccc(C(=O)Nc2ccccc2N)cc1 | -1.15% (inactive)
C[C@@H]1CCCCO[C@@H](CN(C)C(=O)Nc2cccc3ccccc23)[C@H](C)CN([C@H](C)CO)C(=O)c2cc(NC(=O)CCC(F)(F)F)ccc2O1 | 4.27% (inactive)
CCOC(=O)C1CCCN(c2c(N3CCOCC3)c(=O)c2=O)C1 (configuration not stated) | 1.44% (inactive)
O=C(CN1CCN(C(=O)C2CCC2)CC1)Nc1ccc(F)cc1 | -23.3% (inactive)
CCCCNC(=O)O[C@H]1C[C@@H]2CCN3C(=O)CCC[C@H]([C@H]1Cc1ccccc1)[C@H]23 | -3.09% (inactive)
Cn1cnc(S(=O)(=O)N[C@@H]2CC[C@H](CC(=O)NCC3CCCCC3)O[C@@H]2CO)c1 | -3.49% (inactive)
CCC1(c2ccccc2)NC(=O)N(CC(=O)Nc2ccccc2C(=O)N2CCCCC2)C1=O (configuration not stated) | 5.31% (inactive)
CS(=O)(=O)c1cccc(-c2nnc(NC(=O)c3ccc(S(=O)(=O)N4CCCC4)cc3)o2)c1 | 3.15% (inactive)
Clc1cc(Br)ccc1OCCCn1ccnc1 | -1.16% (inactive)
Clc1cc(Br)ccc1OCCOCCN1CCCC1 | 1.69% (inactive)
c1cc(-c2ccc(N3CCOCC3)cc2)n2cnnc2c1 | 2.6% (inactive)

SMILES | activity change, negative = toxicity
COc1ccc(C2CC(c3ccccc3)=NN2S(=O)(=O)c2ccccc2)c(OC)c1 (configuration not stated) | 5.02% (inactive)
O=C(C[C@@H]1CC[C@@H]2[C@H](COC[C@H](O)CN2CC2CCOCC2)O1)N1CCOCC1 | -3.67% (inactive)
C[C@H](NC(=O)CCCOc1ccc(Cl)cc1Cl)c1nnc2ccccn12 | -0.687% (inactive)
Cc1ccc(NC(=O)c2nc[nH]c2C(=O)N[C@@H](C)C(=O)OC(C)(C)C)cc1 | -2.08% (inactive)
Cc1ccc(NC(=O)c2ccc3c(c2)OCO3)cc1Cl | 2.36% (inactive)
COc1ccc(OC)c(CN2C(=O)CN(S(C)(=O)=O)CC2(C)C(=O)NCc2ccccc2)c1 (configuration not stated) | 6.21% (inactive)
CNC(=O)C[C@H]1CC[C@@H]2[C@H](COC[C@@H](O)CN2C(=O)Nc2ccc3c(c2)OCO3)O1 | -2.76% (inactive)
CN(C)C1(CNC(=O)C2CCN(S(=O)(=O)c3ccccc3C(F)(F)F)CC2)CCCCC1 | -1.27% (inactive)
CC(C)(C)c1ccc(NC(=O)NC2CCCc3ccccc32)cc1 (configuration not stated) | 5.49% (inactive)
Cc1ccnc(NC(=O)c2ccc(Cl)c(S(=O)(=O)N3CCCC3)c2)c1 | 1.18% (inactive)
COc1cccc(NC(=O)CN(C)C(=O)c2cccc(S(=O)(=O)N3c4ccccc4CC3C)c2)c1 (configuration not stated) | -7.69% (inactive)
O=C(O)[C@]1(S(=O)(=O)c2ccccc2)C[C@@H]2ON=C(c3cccc(Br)c3)[C@@H]2C1 | -0.71% (inactive)
COc1cccc(-c2ncc3ccccc3c2COC(=O)c2ccc(F)cc2)c1 | -5.22% (inactive)
COc1ccc(C(N)c2csc(Nc3cc(Oc4ccccc4)ncn3)n2)cc1 (configuration not stated) | 2.64% (inactive)
CCN1[C@H](C(=O)NCCCN(C)C)[C@@H](CO)[C@@H]2Cn3c(ccc(-c4cccc(F)c4)c3=O)[C@@H]21 | -0.329% (inactive)
Cc1nc(CCNC(=O)CC2C(=O)NCCN2CC(C)C)nc2c1CCC2 (configuration not stated) | 1.12% (inactive)
CCCS(=O)(=O)N1CCCC(C(=O)NCCc2cccc(C)c2)C1 (configuration not stated) | -3.14% (inactive)
C[C@@H]1CN([C@@H](C)CO)S(=O)(=O)c2ccc(-c3ccncc3)cc2O[C@H]1CN(C)C(=O)CC1CC1 | -5.55% (inactive)
N#C[C@@H]1[C@H](c2ccc(-c3ccccc3F)cc2)[C@H](CO)N1C(=O)C1CC1 | -10.2% [at 21 µM] (inactive)
CC(=O)NC[C@H]1[C@H](c2ccc(-c3ccccc3F)cc2)[C@@H](CO)N1C(=O)C1CC1 | -6.85% (inactive)
CCCNC(=O)C1(C)CCCN(Cc2ccc(C#N)cc2)C1 (configuration not stated) | -0.631% (inactive)
O=C(c1cc(-c2cccs2)on1)N1CCCc2ccccc21 | 4.97% (inactive)
O=C1CCN(CCc2ccccc2)CCN1[C@H](COc1ccccc1)c1ccccc1 | 2.11% (inactive)

SMILES | activity change, negative = toxicity
O=C1CN(C(=O)COC(=O)c2c(F)cccc2Cl)c2ccccc2N1 | 7.85% (inactive)
COc1ccc(NC(=O)COC(=O)c2c(C)noc2C)cc1Cl | -6.26% (inactive)
C[C@H]1[C@H](c2ccccc2)C[C@@H](C(=O)O)C1(C)C | 2.3% (inactive)
COc1c(Cl)cc(Br)c(OC)c1C(=O)NC(=O)Nc1nc(C)cc(C)n1 | -2.87% (inactive)
CCCc1nc2c(C)cc(Br)cn2c1Cc1ccc(OC)cc1C | -5.06% (inactive)
CCN(c1ccccc1)S(=O)(=O)c1ccc(C(=O)N2CCN(c3ccccc3F)CC2)cc1 | -0.489% (inactive)
CCCN1C[C@H](C)[C@H](OC)CN(C)C(=O)c2cc(NS(=O)(=O)c3cn(C)cn3)ccc2OC[C@@H]1C | 0.807% (inactive)
C#CCNC(=O)C[C@@H]1C[C@@]2(C(=O)OC)CCCCC=C2N(Cc2cccc3ccccc23)C1=O | 0.38% (inactive)
COc1cccc(S(=O)(=O)N2CC3(CN(C(=O)Nc4ccc(F)cc4)[C@H](CO)c4[nH]c5cc(OC)ccc5c43)C2)c1 | -0.859% (inactive)
COc1ccc2c3c([nH]c2c1)[C@H](CO)N(C(=O)c1ccccc1)CC31CN(S(=O)(=O)c2cccs2)C1 | 0.044% (inactive)
COc1ccccc1NC(=O)N1CCN(c2ccccn2)CC1 | 0.23% (inactive)
CCOC(=O)C[C@H]1c2ccccc2S(=O)(=O)N1c1ccccc1 | 7.34% (inactive)
O=C(Nc1ccc(Cl)cc1)N(CCCN1CCOCC1)Cc1cccs1 | -0.064% (inactive)
NC[C@H](Cc1ccccc1)NCCCCC1CCCCC1 | 5.93% (inactive)
CO[C@@H](CN(C)C(=O)c1cc(Cl)cc(Cl)c1)[C@H](C)CN(C(=O)Nc1ccc(F)cc1)[C@@H](C)CO | 4.92% (inactive)
COc1cccc(CNC(=O)[C@H]2CCCN2C(=O)C2CCCN2C(=O)c2ccc(OC)c(F)c2)c1 (some centres not stated) | 5.15% (inactive)
CCCNC(=O)[C@H]1[C@H](CO)[C@H]2Cn3c(cccc3=O)[C@H]2N1Cc1ccccc1Cl | -3.48% [at 21 µM] (inactive)
COc1ccc(-c2sc3cc4c(cc3c2C#Cc2cncn2C)OCO4)cc1 | -2.31% (inactive)
CC(=O)Nc1cccc(OCCCNC(=O)c2ccc(C(C)(C)C)cc2)c1 | -2.02% (inactive)
CC(C)(C)c1ccc(C(=O)Nc2ccc3c(c2)C(=O)NC3=O)cc1 | 5.72% (inactive)
CN1C(=O)c2cc(NC(=O)NCc3ccccc3)ccc2OC[C@H]2O[C@H](CC(=O)NCC3CCCCC3)CC[C@H]21 | -2.23% (inactive)
Cc1ccccc1OCCC(=O)OCC(=O)NCCc1ccc(S(N)(=O)=O)cc1 | -0.913% (inactive)
C[C@H](CO)N1C[C@H](C)[C@@H](CN(C)Cc2ccc3c(c2)OCO3)OCCCC[C@H](C)Oc2ccc(N(C)C)cc2C1=O | 2.33% (inactive)

SMILES | activity change, negative = toxicity
CSc1ccccc1NC(=O)c1cc2c(=O)n3ccccc3nc2s1 | 2.33% (inactive)
CCN(CC)CCCNc1nc(C)cc(COC)c1C#N | -3.72% (inactive)
CCCCN(C(=O)c1ccc2c(c1)NC(=O)CS2)c1ccccc1 | 4.54% (inactive)
O=C(OCc1ccccc1)N1CCCC2CC1c1ccccc12 (configuration not stated) | -1.75% (inactive)
COc1cccc(OC)c1C(=O)N1CCN(Cc2c[nH]c3ccccc23)CC1 | -1.55% (inactive)
O=C(c1ccc(CNc2c(N3CCCC3)c(=O)c2=O)cc1)N1CCN(C2CCCCC2)CC1 | -6.28% (inactive)
CCOc1ccccc1-c1nnc(CS(=O)(=O)c2ccccc2)o1 | 1.34% (inactive)
CCOC(=O)c1ccc(NC(=O)c2nc[nH]c2C(=O)NC2CCN(C(=O)OC(C)(C)C)CC2)cc1 | 1.41% (inactive)
Cc1cccc(N(C)c2cc(C)nc3nc(C)nn23)c1 | -4.81% (inactive)
COCc1cccc(-c2csc(C(N)c3ccc(F)c(F)c3)n2)c1 (configuration not stated) | -4.14% (inactive)
COc1ccc(S(=O)(=O)N2CCCCN3[C@H](CO)[C@H](c4ccc(C5=CCCC5)cc4)[C@@H]3C2)cc1 | -2.71% (inactive)
COC(=O)c1ccc(NC(=O)C2CC3CCC2C3)cc1 (configuration not stated) | -2.2% (inactive)
COc1ccc(C2(C)CC(C)(C)Nc3ccccc32)cc1 (configuration not stated) | 0.418% (inactive)
CC(C)(O)C#Cc1ccc([C@@H]2[C@@H](CO)N3CCCCN(C(=O)c4ccc(F)cc4)C[C@@H]23)cc1 | 6.25% (inactive)
O[C@@H]1CN(Cc2cccs2)[C@@H](c2ccccc2)C[C@H]1n1cc(-c2ccc(F)cc2)nn1 | 3.94% (inactive)
COC(=O)c1c(NC(=O)CC2Sc3ccc(C(F)(F)F)cc3NC2=O)sc(C)c1C (configuration not stated) | 3.54% (inactive)
COC(=O)c1ccc2nc(-c3ccc(F)cc3)c(Cc3ccccc3OC)n2c1 | 4.29% (inactive)
CC(C)C(NS(=O)(=O)c1ccc2c(c1)C(C)(C)C(=O)N2C)C(=O)NCc1ccccc1Cl (configuration not stated) | -2.05% (inactive)
COc1ccc2c3c(n(C)c2c1)[C@H](CO)N(C(=O)Nc1ccccc1F)CC31CN(C)C1 | 2.87% [at 21 µM] (inactive)
C[C@H]1CN([C@@H](C)CO)C(=O)c2cc(NC(=O)CCCN(C)C)ccc2O[C@@H]1CN(C)S(=O)(=O)c1ccc(Cl)cc1 | 11.6% [at 21 µM] (inactive)
Cc1ccccc1OCCCCN1CCCCC1 | -3.74% (inactive)
Cc1ccc(SC[C@H](Cc2ccccc2)N2CC[C@@H](C)CCC2=O)cc1 | 13.1% [at 10 µM] (inactive)
CC(C)c1ccc(NC(=O)Nc2nc(C(N)c3ccccc3Cl)cs2)cc1 (configuration not stated) | 1.49% (inactive)
